# Measured values reported in PubChem BioAssay (Tox21).
# Records with an inconclusive call do not appear. Entries that show only a call come without a potency. Activity calls are given as the source filed them. Unless noted, the call rests on the fitted dose curve. Square brackets hold non-standard residues; d marks the D form. Peptide text beside a SMILES is read from it. pGlu = O=C1CC[C@@H](C(=O)O)N1
# What was measured:
# [1] = Nuclear factor erythroid 2-related factor 2/antioxidant responsive element (Nrf2/ARE) small molecule agonists: qHTS cell viability counter screen in human keratinocytes (AID 1919968; active means well fitted curve in the direction sought with a large enough effect in the repeat runs; an effect the other way counts as inactive or inconclusive; further: nearly all actives have a fitted effect of over 55% in size; further: potency means the concentration at half of the fitted maximal effect)
# How it was run: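 Viability counter-screen: KeratinoSens reporter cells, DMSO-delivered compounds, 23 h at 37 C, CellTiter-Fluor fluorescence.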
# [2] = Nuclear factor erythroid 2-related factor 2/antioxidant responsive element (Nrf2/ARE) small molecule agonists: luciferase reporter gene qHTS assay in human keratinocytes (AID 1919969); further: nearly all actives have a fitted effect of over 35% in size; further: potency means the concentration at half of the fitted maximal effect
# [3] = target: KiSS-1 receptor (Homo sapiens) (UniProt Q969F8); test: Human kisspeptin (KISS1R) small molecule agonists, calcium flux assay in KISS1R-HEK293 cells (AID 1920064; active means well fitted curve in the direction sought with a large enough effect in the repeat runs; an effect the other way counts as inactive or inconclusive)
# How it was run: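 Intracellular calcium mobilization in KISS1R-HEK293 cells was recorded by fluorescence (Ex/Em 480/540) for 3 min following compound addition to cells pre-loaded 1 h with calcium dye.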
# [4] = G protein-coupled receptor (GPCR) small molecule agonists, calcium flux assay: HEK293 wild type cell line counter screen (AID 1920065)
# How it was run: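 In this agonist-mode screen, ATP is the positive control and DMSO the vehicle. Cells grow 18 h before a 1 h dye incubation at 37 C; signal is taken at Ex/Em 480/540 over 3 min.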
# [5] = p53 small molecule agonists, cell-based qHTS assay with human liver microsomes (AID 1963577);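 further: p53 response element beta-lactamase reporter cells with liver microsomes plus NADPH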
# How it was run: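 HLM-supplemented p53RE-bla reporter assay: 16 h compound exposure at 37 C, microsomes and NADPH each 0.5 mg/mL final, read by fluorescence intensity.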
# [6] = p53 small molecule agonists, cell-based qHTS assay with rat liver microsomes (AID 1963578)
# How it was run: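 Quantitative HTS of the Tox21 10K library: p53RE-bla cells, rat liver microsomes plus NADPH at 0.5 mg/mL final each, 16 h at 37 C, beta-lactamase fluorescence detection.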
# [7] = p53 small molecule agonists, cell-based qHTS assay with human liver microsomes: qHTS cell viability counter screen (AID 1963579); further: nearly all actives have a fitted effect of over 45% in size; further: potency means the concentration at half of the fitted maximal effect
# How it was run: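 Viability of p53RE-bla cells is measured as CellTiter-Glo luminescence following a 16 h, 37 C incubation with compound, liver microsomes from human donors and NADPH.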
# [8] = p53 small molecule agonists, cell-based qHTS assay with rat liver microsomes: qHTS cell viability counter screen (AID 1963580); further: nearly all actives have a fitted effect of over 45% in size; further: potency means the concentration at half of the fitted maximal effect
# How it was run: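 Viability is assessed in parallel with the p53 reporter read: HCT-116 p53RE-bla cells receive compounds plus rat microsomes and NADPH (0.5 mg/mL final apiece), incubate 16 h at 37 C, and then CellTiter-Glo luminescence is recorded.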
# [9] = p53 small molecule agonists, cell-based qHTS assay: qHTS cell viability counter screen (AID 1963581); further: nearly all actives have a fitted effect of over 45% in size; further: potency means the concentration at half of the fitted maximal effect
# How it was run: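 Compounds are pinned onto HCT-116 p53RE-bla cells and left 16 h at 37 C. Following the reporter FRET read, ATP is quantified by CellTiter-Glo luminescence after 30 min at room temperature.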
# [10] = target: 5-hydroxytryptamine receptor 2A (Homo sapiens) (UniProt P28223); test: 5-hydroxytryptamine receptor 2A (HTR2A) small molecule antagonists, cell-based qHTS assay (AID 1963586); further: nearly all actives have a fitted effect of over 45% in size; further: potency means the concentration at half of the fitted maximal effect
# How it was run: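 Antagonist-mode intracellular calcium assay: DOI (4 nM) added after 5 min compound pre-incubation at room temperature to dye-loaded HTR2A-CHO cells. Fluorescence followed for 3 min, sampled every second.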
# [11] = target: 5-hydroxytryptamine receptor 2A (Homo sapiens) (UniProt P28223); test: 5-hydroxytryptamine receptor 2A (HTR2A) small molecule agonists, cell-based qHTS assay (AID 1963587); further: nearly all actives have a fitted effect of over 30% in size; further: potency means the concentration at half of the fitted maximal effect
# How it was run: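 CHO cells stably expressing human HTR2A, plated 18 h, loaded with calcium dye 1 h at 37 C. Agonist mode: compounds added and intracellular calcium fluorescence recorded kinetically for 2 min at 1 sec intervals.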
# [12] = target: Muscarinic acetylcholine receptor M1 (Homo sapiens) (UniProt P11229); test: Cholinergic receptor muscarinic 1 (CHRM1) small molecule agonists, cell-based qHTS assay (AID 1963589); further: nearly all actives have a fitted effect of over 35% in size
# How it was run: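 Stable CHRM1-CHO cells (human receptor) were incubated 18 h, dye-loaded for 1 h at 37 C and exposed to test compounds for agonist activity, with calcium-dependent fluorescence followed kinetically.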
# [13] = target: Beta-2 adrenergic receptor (Homo sapiens) (UniProt P07550); test: Adrenergic beta2 receptor (ADRB2) small molecule antagonists, cell-based qHTS assay (AID 1963592); further: nearly all actives have a fitted effect of over 50% in size; further: potency means the concentration at half of the fitted maximal effect
# How it was run: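 Cells (CHO, stable ADRB2 overexpression) incubated 18-20hr at 37C; compounds added from DMSO; agonist mix (1nM isoproterenol, 100uM IBMX, 25uM Ro-20-1724) added; 0.5hr RT; d2-cAMP and anti-cAMP-cryptate added; 1hr RT; 665/615 nm read.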
# [14] = target: Beta-2 adrenergic receptor (Homo sapiens) (UniProt P07550); test: Adrenergic beta2 receptor (ADRB2) small molecule agonists, cell-based qHTS assay (AID 1963593);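 further: CHO cells stably overexpressing human ADRB2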
# How it was run: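 CHO cells stably over-expressing ADRB2 were plated overnight at 37C, then dosed with compounds plus a stimulation mix containing 100uM IBMX and 25uM Ro-20-1724 for 0.5hr at room temperature. cAMP was measured by HTRF competition, 1hr.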
# [15] = target: D(2) dopamine receptor (Homo sapiens) (UniProt P14416); test: Dopamine D2 receptor (DRD2) small molecule antagonists, cell-based qHTS assay (AID 1963595; active means well fitted inhibition curve with a large enough effect in the signal ratio in the repeat runs, with a control signal flat; the % refers to the signal ratio; further: potency means the concentration at half of the fitted maximal effect)
# How it was run: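 Readout: HTRF cAMP, cAMP-d2 competing with cellular cAMP for anti-cAMP cryptate, read after 1 h. Cells: DRD2-HEK293. Conditions: 0.1 mM Ro20-1724, 12 nM quinpirole, 200 nM NKH477, 30 min RT.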
# [16] = p53 small molecule agonists, cell-based qHTS assay (AID 1963582; active means well fitted activation curve with a large enough effect in the signal ratio in the repeat runs, not every such curve was filed as active; the % refers to the signal ratio; further: potency means the concentration at half of the fitted maximal effect)
# How it was run: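 Agonist activity was scored from beta-lactamase FRET fluorescence in p53RE-bla cells treated 16 h at 37 C with compounds in DMSO, substrate incubation being 2 h at room temperature.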
# [17] = target: Muscarinic acetylcholine receptor M1 (Homo sapiens) (UniProt P11229); test: Cholinergic receptor muscarinic 1 (CHRM1) small molecule antagonists, cell-based qHTS assay (AID 1963588); further: nearly all actives have a fitted effect of over 40% in size
# How it was run: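 CHRM1-CHO calcium-flux assay, antagonist mode. Cells were seeded 18 h, dye-loaded 1 h at 37 C and given compound for 5 min at RT, then acetylcholine was added at 50nM. FDSS fluorescence was read 3 min; 15 concentrations, three runs.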
# [18] = cAMP Responsive Elements (CRE) small molecule agonists, cell-based qHTS assay (AID 1963590)
# How it was run: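 FRET-based beta-lactamase readout (LiveBLAzer B/G, 2 h RT) quantified CRE activation in HEK 293T CRE-bla cells after 3 h treatment with DMSO-dissolved compounds.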
# [19] = cAMP Responsive Elements (CRE) small molecule antagonists, cell-based qHTS assay (AID 1963591; active means well fitted inhibition curve with a large enough effect in the signal ratio in the repeat runs, not every such curve was filed as active; the % refers to the signal ratio)
# How it was run: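 qHTS in CRE-bla HEK 293T cells: compound in DMSO, then 0.25 uM NKH477 (final), 3 h at 37 °C/5% CO2; beta-lactamase FRET read-out after 2 h substrate incubation.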
# [20] = target: D(2) dopamine receptor (Homo sapiens) (UniProt P14416); test: Dopamine D2 receptor (DRD2) small molecule agonists, cell-based qHTS assay (AID 1963594); further: nearly all actives have a fitted effect of over 35% in size
# How it was run: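 HEK293 cells stably expressing human DRD2, pre-treated with PDE inhibitor Ro20-1724 (0.1 mM final) and compound 10 min at room temperature, then stimulated with NKH477 (200nM […]) for 30 min. cAMP read by HTRF (665/620 nm).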
# Sequence of 5-hydroxytryptamine receptor 2A (Homo sapiens) (P28223 whole entry, looked up): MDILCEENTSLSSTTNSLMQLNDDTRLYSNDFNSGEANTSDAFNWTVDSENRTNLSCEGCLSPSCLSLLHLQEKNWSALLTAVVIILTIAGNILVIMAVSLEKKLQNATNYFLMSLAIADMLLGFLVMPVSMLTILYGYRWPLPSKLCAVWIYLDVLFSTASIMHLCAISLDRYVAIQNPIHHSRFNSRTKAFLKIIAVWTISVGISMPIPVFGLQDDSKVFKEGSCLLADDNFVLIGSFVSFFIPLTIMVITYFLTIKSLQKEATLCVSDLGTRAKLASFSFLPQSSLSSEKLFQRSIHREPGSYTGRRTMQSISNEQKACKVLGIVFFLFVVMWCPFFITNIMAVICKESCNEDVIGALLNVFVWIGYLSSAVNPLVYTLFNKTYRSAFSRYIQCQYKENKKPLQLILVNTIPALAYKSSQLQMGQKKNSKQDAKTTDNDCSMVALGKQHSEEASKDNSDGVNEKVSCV
# Sequence of Muscarinic acetylcholine receptor M1 (Homo sapiens) (P11229 whole entry, looked up): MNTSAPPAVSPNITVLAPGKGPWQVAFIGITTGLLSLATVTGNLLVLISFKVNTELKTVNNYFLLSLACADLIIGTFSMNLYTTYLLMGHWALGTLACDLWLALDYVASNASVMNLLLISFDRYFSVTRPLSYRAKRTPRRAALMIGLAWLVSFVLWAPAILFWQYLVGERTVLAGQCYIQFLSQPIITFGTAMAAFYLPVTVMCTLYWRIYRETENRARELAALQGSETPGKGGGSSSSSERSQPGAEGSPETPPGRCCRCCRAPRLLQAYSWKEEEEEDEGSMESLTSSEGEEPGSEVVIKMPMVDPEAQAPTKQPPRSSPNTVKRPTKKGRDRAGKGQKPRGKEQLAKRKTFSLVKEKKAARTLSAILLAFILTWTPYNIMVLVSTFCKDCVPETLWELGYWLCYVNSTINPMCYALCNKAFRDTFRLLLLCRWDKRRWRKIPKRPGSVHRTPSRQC
# Sequence of D(2) dopamine receptor (Homo sapiens) (P14416 whole entry, looked up): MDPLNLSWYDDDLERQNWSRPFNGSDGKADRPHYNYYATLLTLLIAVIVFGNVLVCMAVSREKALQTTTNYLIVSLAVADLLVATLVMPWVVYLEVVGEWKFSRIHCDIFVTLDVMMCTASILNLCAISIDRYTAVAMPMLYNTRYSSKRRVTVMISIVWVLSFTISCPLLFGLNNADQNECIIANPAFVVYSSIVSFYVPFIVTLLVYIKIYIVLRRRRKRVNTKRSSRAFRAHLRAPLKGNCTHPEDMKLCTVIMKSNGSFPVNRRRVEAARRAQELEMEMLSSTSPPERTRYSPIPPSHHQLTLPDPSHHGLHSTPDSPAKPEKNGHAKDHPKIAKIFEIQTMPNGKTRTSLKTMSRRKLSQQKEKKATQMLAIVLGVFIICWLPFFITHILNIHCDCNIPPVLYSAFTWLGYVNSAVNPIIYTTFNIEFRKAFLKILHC
# Sequence of Beta-2 adrenergic receptor (Homo sapiens) (P07550 whole entry, looked up): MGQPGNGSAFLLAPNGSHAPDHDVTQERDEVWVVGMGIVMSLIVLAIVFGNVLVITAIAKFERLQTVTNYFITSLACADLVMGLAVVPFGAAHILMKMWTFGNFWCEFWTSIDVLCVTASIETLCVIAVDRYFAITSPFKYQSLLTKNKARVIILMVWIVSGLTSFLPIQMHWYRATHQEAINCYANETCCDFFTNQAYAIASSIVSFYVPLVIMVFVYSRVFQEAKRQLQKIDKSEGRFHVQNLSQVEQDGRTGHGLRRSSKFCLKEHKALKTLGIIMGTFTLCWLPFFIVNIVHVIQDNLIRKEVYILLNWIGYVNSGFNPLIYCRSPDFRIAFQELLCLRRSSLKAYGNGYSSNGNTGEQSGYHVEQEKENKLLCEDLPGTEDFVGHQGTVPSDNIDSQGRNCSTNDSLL
# Sequence of KiSS-1 receptor (Homo sapiens) (Q969F8 whole entry, looked up): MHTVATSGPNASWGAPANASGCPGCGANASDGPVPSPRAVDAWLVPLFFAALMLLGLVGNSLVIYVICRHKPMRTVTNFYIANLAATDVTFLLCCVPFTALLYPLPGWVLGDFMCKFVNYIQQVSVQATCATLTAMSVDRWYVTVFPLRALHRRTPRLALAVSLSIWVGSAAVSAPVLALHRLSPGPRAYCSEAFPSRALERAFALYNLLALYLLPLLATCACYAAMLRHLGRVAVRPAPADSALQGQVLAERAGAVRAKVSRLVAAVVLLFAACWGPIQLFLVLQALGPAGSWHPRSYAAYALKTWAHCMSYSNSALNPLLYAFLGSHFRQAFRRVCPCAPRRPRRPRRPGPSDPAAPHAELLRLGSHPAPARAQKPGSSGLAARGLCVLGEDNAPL
SMILES,Potency [1],Potency [2],Potency [3],Potency [4],Potency [5],Potency [6],Potency [7],Potency [8],Potency [9],Potency [10],Potency [11],Potency [12],Potency [13],Potency [14],Potency [15],Potency [16],Potency [17],Potency [18],Potency [19],Potency [20]
C[C@]12CCC(=O)C=C1C=C[C@@H]1[C@@H]2CC[C@@]2(C)[C@H]1CC[C@@]21CCC(=O)O1,inactive,inactive,inactive,inactive,inactive,inactive,inactive,inactive,inactive,inactive,inactive,inactive,inactive,inactive,inactive,–,–,–,–,–
c1coc(Cn2cccc2)c1,inactive,inactive,inactive,inactive,inactive,inactive,inactive,inactive,inactive,–,–,–,30.6 µM (active),–,inactive,inactive,inactive,inactive,inactive,–
COc1cccc2c1C(=O)c1c(O)c3c(c(O)c1C2=O)C[C@@](O)(C(=O)CO)C[C@@H]3O[C@H]1C[C@H](N)[C@H](O[C@@H]2CCCCO2)[C@H](C)O1,9.44 µM (active),2.66 µM (active),inactive,inactive,inactive,inactive,inactive,3.97 µM (active),inactive,–,10.7 µM (active),–,inactive,–,–,1.78 µM (active),inactive,–,–,–
CNC(=O)C(c1ccccc1)c1ccccc1,inactive,inactive,–,inactive,–,–,inactive,–,–,inactive,inactive,inactive,inactive,–,inactive,–,inactive,inactive,inactive,inactive
Cc1cc(C(C#N)c2ccc(Cl)cc2)c(Cl)cc1NC(=O)c1cc(I)cc(I)c1O (stereo unspecified),29.8 µM (active),inactive,–,inactive,–,–,inactive,–,5.61 µM (active),–,–,–,inactive,–,inactive,–,–,–,–,inactive
COc1cc(NS(=O)(=O)c2ccc(N)cc2)nc(C)n1,inactive,inactive,–,–,inactive,–,inactive,inactive,inactive,inactive,inactive,–,inactive,inactive,inactive,inactive,–,inactive,inactive,inactive
CCNC(=O)[C@@H]1CCCN1C(=O)[C@H](CCCN=C(N)N)NC(=O)[C@H](CC(C)C)NC(=O)CNC(=O)[C@H](Cc1ccc(O)cc1)NC(=O)[C@H](CO)NC(=O)[C@H](Cc1c[nH]c2ccccc12)NC(=O)[C@H](Cc1cnc[nH]1)NC(=O)[C@@H]1CCC(=O)N1 ([pGlu]HWSYGLRP-NHEt),inactive,inactive,inactive,inactive,–,inactive,inactive,inactive,inactive,–,–,–,–,–,inactive,inactive,–,–,inactive,inactive
C[C@H](CCC(=O)O)[C@H]1CC[C@H]2[C@@H]3CC[C@@H]4C[C@H](O)CC[C@]4(C)[C@H]3CC[C@]12C,inactive,inactive,inactive,inactive,inactive,inactive,inactive,–,inactive,–,24.4 µM (active),inactive,inactive,inactive,inactive,–,inactive,–,inactive,inactive
CN1CCN2c3ccccc3Cc3ccccc3C2C1 (stereo unspecified),inactive,inactive,inactive,inactive,inactive,inactive,–,inactive,–,–,–,–,–,–,inactive,inactive,–,inactive,–,inactive
C[C@@H](CN(C)C)CN1c2ccccc2Sc2ccccc21,inactive,inactive,inactive,inactive,inactive,inactive,inactive,inactive,–,0.0041 µM (active),inactive,inactive,29.8 µM (active),–,1.68 µM (active),–,–,inactive,inactive,–
CN(C)CCN(Cc1ccccc1)c1ccccn1,inactive,inactive,inactive,inactive,–,inactive,inactive,inactive,–,7.29 µM (active),inactive,inactive,inactive,–,inactive,–,–,inactive,inactive,inactive
CCn1nc(C)c2c1C(=O)NCC(c1ccc(O)cc1)=N2,inactive,inactive,inactive,inactive,–,inactive,inactive,inactive,inactive,inactive,inactive,inactive,inactive,inactive,–,inactive,inactive,inactive,–,inactive
O=C(O)CCCl,inactive,inactive,inactive,inactive,inactive,–,inactive,inactive,inactive,inactive,–,inactive,–,inactive,inactive,inactive,inactive,inactive,–,inactive
O=C1C=CC(=O)N1c1cccc(N2C(=O)C=CC2=O)c1,54.5 µM (active),4.86 µM (active),inactive,inactive,inactive,inactive,40.8 µM (active),–,–,inactive,–,inactive,–,–,–,inactive,inactive,–,–,–
CC(C)c1ccc(O)c(C(C)C)c1,inactive,68.6 µM (active),inactive,inactive,inactive,inactive,–,inactive,inactive,–,–,inactive,inactive,–,inactive,–,inactive,–,–,inactive
CCC(C)C(C)=O (stereo unspecified),inactive,inactive,inactive,inactive,–,–,inactive,inactive,inactive,inactive,inactive,inactive,inactive,–,inactive,–,inactive,inactive,inactive,inactive
O=C1C=CC(=O)N1c1ccc(Cc2ccc(N3C(=O)C=CC3=O)cc2)cc1,27.3 µM (active),9.69 µM (active),inactive,inactive,inactive,inactive,16.2 µM (active),–,–,37.5 µM (active),43.6 µM (active),–,–,–,4.33 µM (active),–,–,–,–,–
